Source: PubChem
KCNQ2 inh = blocks the rat KCNQ2 potassium channel. CHO-K1 KCNQ2, FluxOR thallium flux, 20 min; active compounds read low. B-score at 10 µM. 1.1% of 310,000 active. AID 2156;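 active means fluorescence ratio B-score at most minus 3 library SDs, with starting brightness B-score within 2 library SDs, cut at about -5.5 in these data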
Target sequence (O88943 whole entry, looked up): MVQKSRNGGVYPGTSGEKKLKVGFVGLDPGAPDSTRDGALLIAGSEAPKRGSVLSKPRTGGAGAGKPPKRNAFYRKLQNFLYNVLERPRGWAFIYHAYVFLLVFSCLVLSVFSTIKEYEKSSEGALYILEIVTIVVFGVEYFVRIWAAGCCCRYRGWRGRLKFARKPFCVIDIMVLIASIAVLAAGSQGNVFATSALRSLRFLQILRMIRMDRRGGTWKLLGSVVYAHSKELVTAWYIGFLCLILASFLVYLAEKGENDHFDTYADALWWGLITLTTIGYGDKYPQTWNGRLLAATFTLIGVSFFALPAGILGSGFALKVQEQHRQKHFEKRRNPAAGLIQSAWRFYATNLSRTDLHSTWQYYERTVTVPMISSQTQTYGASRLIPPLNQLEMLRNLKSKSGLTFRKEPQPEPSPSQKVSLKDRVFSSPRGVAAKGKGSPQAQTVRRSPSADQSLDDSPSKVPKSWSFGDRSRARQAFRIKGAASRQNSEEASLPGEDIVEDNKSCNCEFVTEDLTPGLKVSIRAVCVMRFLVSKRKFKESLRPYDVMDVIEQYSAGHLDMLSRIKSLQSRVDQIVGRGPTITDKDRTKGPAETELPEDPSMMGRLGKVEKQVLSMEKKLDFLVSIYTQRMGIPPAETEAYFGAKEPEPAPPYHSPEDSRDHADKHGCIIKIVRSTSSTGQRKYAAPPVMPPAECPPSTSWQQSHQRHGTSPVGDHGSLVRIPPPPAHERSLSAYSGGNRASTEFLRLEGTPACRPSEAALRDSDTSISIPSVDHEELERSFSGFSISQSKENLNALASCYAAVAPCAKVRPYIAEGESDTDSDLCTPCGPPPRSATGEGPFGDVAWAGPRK
KCNQ2 enhance = potentiators of rat KCNQ2 potassium channel; CHO-K1 KCNQ2, FluxOR thallium flux fluorescence; active compounds read high; B-score at 10 µM; 0.54% of 310,000 active;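 active means fluorescence ratio B-score at least 3 SD of library B-scores, with initial fluorescence B-score within 3 of them, cut at about 5.3 in these data; same plate scores as AID 2156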;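 further: B-score of peak minus minimum over baseline fluorescence ratio after K+ and Tl+ stimulus; positive B-score means potentiation of KCNQ2 with more thallium influx and brighter signal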
* hit, by the source's call; i = inactive; . = no result shown. Sampled rows, rich in hits. Any-hit rate of the full collection: about 1.6%.

SMILES | KCNQ2 inh | KCNQ2 enhance
COC(=O)CNC(c1ccccc1)c1cc(C)ccc1NC(=O)CNC(=O)OCc1ccccc1 (centres undefined) | -5.8* | -5.8
CC(C)CNC(=S)N1CCN(C(c2ccccc2)c2ccccc2)CC1 | -5.9* | -5.9
COc1ccc(-c2cc(C(=O)N3CCN(c4ccccc4F)CC3)c3ccccc3n2)c(OC)c1 | -8* | -8
OCC(O)CNC(=S)NC1CCCCC1 (centres undefined) | i | 0.28
CCCc1cc(-c2[nH]ncc2-c2ccc(C(=O)OCC)o2)c(O)cc1O | i | 1.2
Cc1c(Cl)cccc1NC(=O)CSc1ncnc2c1cnn2CCc1ccccc1 | i | .
Cc1cccc(N2CCN(C(=O)c3cn(C)c(=O)c4c3c3ccccc3n4C)CC2)c1C | i | .
CC(C)(C)C1CCc2c(sc(NC(=O)c3cccs3)c2C(=O)N2CCCCC2)C1 (centres undefined) | -8.1* | -8.1
COc1ccc(OC)c(C(=O)N2CCC(CCC(=O)NC3CC3)CC2)c1 | i | 0.01
CSc1ccccc1C(=O)NCc1ccccc1C | i | .
COC(=O)c1ccc(CNCC(O)COc2ccc(-c3ccccc3)cc2)cc1 (centres undefined) | i | .
C=CCn1c(SCC(C)=O)nc2scc(-c3ccco3)c2c1=O | i | .
O=c1ccnc(Nc2ccc([N+](=O)[O-])cc2)[nH]1 | i | 0.39
CC(C)(C)c1ccc(C(=O)Nc2nnc(C3=COCCO3)o2)cc1 | i | 3.6
COc1cc(C(=O)NCC2CCCO2)ccc1OCc1ccccc1Cl (centres undefined) | i | 2.8
Cn1c(=O)c(/C=C/c2ccccc2)nc2ccccc21 | i | .
Cc1cc(Cl)ccc1OCC(=O)Nc1ccccc1N1CCOCC1 | i | .
CCc1ccc(NC(=O)C2C3/C=C\CCCCC32)cc1 (centres undefined) | i | 5.8*
COc1ccc(CCNC(=O)CSc2nnc(-c3ccccc3)c3ccccc23)cc1OC | i | .
CC(=O)N1CCOc2ccc(S(=O)(=O)N3CCC(C(=O)NCc4ccc(F)cc4)CC3)cc21 | i | .
COc1cc([N+](=O)[O-])cc(/C=N/NC(=O)C(C)Nc2cccc3ccccc23)c1O (centres undefined) | i | 0.91
Cc1ccc[n+](CC(=O)Nc2cc(C(F)(F)F)ccc2Cl)c1 | i | 1.7
Cc1ccc(OCCNC(=O)c2ccccc2F)cc1 | i | 0.5
COc1cccc(-c2nc(C(=O)NCC3CCCO3)cc3c2[nH]c2ccccc23)c1 (centres undefined) | -5.7* | -5.7
O=c1[nH]cnc2scc(-c3ccsc3)c12 | i | 2.3
SMILES | KCNQ2 inh | KCNQ2 enhance
COc1ccc(-c2noc(-c3ccccc3-c3ccccc3)n2)cc1 | -6.6* | -6.6
Cc1ccc(C(=O)Nc2ccccc2-c2ccccc2)cc1S(=O)(=O)Nc1cccc(C)c1C | -7.9* | -7.9
COc1ccc(-c2cc(C(=O)N3CCN(C(c4ccccc4)c4ccccc4)CC3)no2)cc1 | i | .
Fc1ccc2nc(Nc3nc4c(F)cccc4s3)sc2c1 | i | 14*
CCOc1ccc(-c2cc(N3C(=O)Nc4ccccc4N3O)n[nH]2)cc1 | i | 0.35
CC(=O)N1C(C(=O)O)Cc2c([nH]c3ccccc23)C1(C)C (centres undefined) | i | 7.3*
O=C(O)C1=C[C@H](c2ccc(C(F)(F)F)cc2)C[C@H](OCCCCO)O1 | i | 0.84
CC(NC(=O)CN(C)S(=O)(=O)c1ccc(Br)s1)c1ccccc1 (centres undefined) | i | 1.9
Cc1cc2c(cc1S(=O)(=O)N(C)c1ccccc1)n(C)c(=O)n2C | i | 0.79
CCCn1c(=O)c2c(C(=O)OCC)cc(-c3ccco3)nc2n(CCC)c1=O | i | .
O=[N+]([O-])c1ccc2nc(SCc3ccccc3Cl)sc2c1 | -9.9* | -9.9
O=C(NC(Nc1nc2ccc([N+](=O)[O-])cc2s1)(C(F)(F)F)C(F)(F)F)c1ccccc1Cl | -10* | -10
Cc1ccc(Oc2cc(C)nc(-c3ccccc3O)n2)cc1 | i | .
O=C(Nc1ccccc1Cl)c1cc(S(=O)(=O)N2CCCCC2)ccc1N1CCOCC1 | i | .
CCN(CC)CCCn1c(=S)[nH]c2ncccc2c1=O | i | 1.4
Fc1cccc(Cl)c1CSc1nnc(CNc2ccccc2)o1 | i | .
O=C(Nc1cc(C(F)(F)F)ccc1N1CCOCC1)C1Cc2ccccc2CN1C(=O)c1ccco1 (centres undefined) | -6.5* | -6.5
COc1cccc(CNC(=O)CCC2CCCN(C(=O)c3ccoc3)C2)c1 (centres undefined) | i | 0.47
CCOc1cc(/C=C2\CCCC(C(=O)C(F)(F)F)=C2O)ccc1O | i | .
Cc1ccc(CNC(=O)COC(=O)c2ccc(S(=O)(=O)N(C)C)cc2)cc1 | i | .
O=C(/C=C/c1ccc(F)cc1)Nc1cc(S(=O)(=O)N2CCOCC2)ccc1N1CCCC1 | i | .
O=C(O)c1ccccc1NS(=O)(=O)c1cccc(C(F)(F)F)c1 | i | .
COC(=O)c1cc(NC(=O)Cc2ccccc2[N+](=O)[O-])cc(C(=O)OC)c1 | i | 2.5
C=CCOC(=O)/C(=C\c1cccc2ccccc12)NC(=O)c1ccccc1 | -5.8* | -5.8
CCOC(=O)c1c(NC(NC(C)=O)C(Cl)(Cl)Cl)sc2c1CCCC2 (centres undefined) | -6.5* | -6.5
SMILES | KCNQ2 inh | KCNQ2 enhance
Cc1ccc(-c2noc(CN(C(=O)CCN3C(=O)c4ccccc4C3=O)C(C)C)n2)cc1 | -5.7* | -5.7
Cn1c2ccccc2c2c(C(=O)O)cn(C3CCCC3)c(=O)c21 | i | .
CCOC(=O)C(=O)N(Nc1ccc(C)cc1)c1ccc(C)cc1 | i | .
Cc1cccc(CSCCNC(=O)COc2ccc(Cl)cc2)c1 | i | .
Cc1ccc(NC(=O)CSc2nc3ccccc3c(=O)n2CCCN2CCCCC2)cc1Cl | -7.9* | -7.9
CN(Cc1cccnc1)Cc1c(C(=O)N2CCc3ccccc3C2)nc2ccc(Cl)cn12 | i | .
CC[C@H]1CC2CN3CCc4c([nH]c5c([C@H]6C[C@H]7[C@H](CC)CN(C)[C@@H](Cc8c6[nH]c6ccccc86)[C@H]7C(=O)OC)c(OC)ccc45)C(C(=O)OC)(C2)C13 | -7.5* | -7.5
COc1ccc(C[C@H]2CN3C(=NC[C@@H]3Cc3ccccc3)N2CCNC(=O)c2ccc(C)c(Br)c2)cc1 | -5.8* | -5.8
Cc1ccc(C2C3=C(CC(C)(C)CC3=O)N=C3c4ccccc4C(=O)C32)cc1 (centres undefined) | i | .
CC(C)(C)NC(=O)c1cc(-c2ccc3c(c2)OCO3)nc2ccccc12 | -5.6* | -5.6
Cc1c(Cl)cccc1-n1c(SCC(=O)NCc2cccs2)nnc1-c1ccncc1 | i | 0.01
Cc1ccc(NC(=O)COC(=O)CSC(=S)N2CCOCC2)cc1 | i | 0.15
CC(C)(C)c1cc(C(=O)Nc2cccc3ccccc23)ccn1 | -5.8* | -5.8
COc1cccc(CNn2cnnc2)c1O | -5.6* | -5.6
COc1cccc(/C=C/C(=O)OCC(=O)N2CCN(S(=O)(=O)c3ccc(Cl)cc3)CC2)c1 | i | 2
COc1ccc(NC(=O)NC2CCCc3ccccc32)cc1 (centres undefined) | i | .
CC1(C)Cc2cccc(OCC(=O)N3CCN(c4ccccc4Cl)CC3)c2O1 | -6.2* | -6.2
O=C(CCC(=O)N1CCOc2ccc(Cl)cc21)NCCCN1CCN(c2ccccc2F)CC1 | i | 1.1
COc1ccc(-c2ccc(-c3nnc(-c4cc(OC)ccc4OC)o3)cc2)cc1 | i | 0.4
C/C(=N\NC(=O)c1ccc(Cl)c(Cl)c1)c1ccccn1 | i | .
COc1ccc(/C=N/NC(=O)c2nc(-c3ccccc3)cc(-c3ccccc3)n2)cc1OC | i | .
O=C(c1cc(-c2ccccc2)nn1-c1ccccc1)N1CCN(S(=O)(=O)c2c(F)cccc2F)CC1 | i | .
